An excerpt weighted towards active compounds, which were near 3.6% of everything screened.
TGFb SMAD3 inh: blocks TGF-b signaling; actives 1.2% (n = 410,000); HepG2 CAGA-GFP TGF-b/SMAD3 reporter, GFP fluorescence, 18 h; TGF-beta stimulated, 500 pg/mL final; AID 588855; Potency, µM (series often up to 46.1 µM), for the others: at the highest dose activity, negative = inhibition, actives largely listed as inhibitors; also: % is scaled to controls: 0 for no effect and ±100 for the full control effect; nearly all actives have a fitted effect of over 65% in size
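Inhibition was scored as loss of TGF-beta-induced (500 pg/mL final, 18 hours, 37 degrees C) GFP in HEPG2 cells carrying a CAGA-GFP reporter, in DMEM with 1% FBS. Well GFP was summed per cell; Activity was normalised to unstimulated and stimulated DMSO wells, then concentration-response fitting.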
A549 tox: A549 cytotoxicity, counter-screen for Nrf2 inhibitors; Potency, µM (series often up to 46 µM), without a hit: at the top dose activity change, negative = cytotoxicity, usual class: inhibitors; A549 ARE-Fluc cells, CellTiter-Fluor viability, 18-24 h; actives 0.16% (n = 390,000); also: % is scaled to controls: 0 for no effect and ±100 for the full control effect
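Cytotoxicity counterscreen: CellTiter-Fluor fluorescence was measured in A549 ARE_Fluc cells after 18-24 h of compound exposure in a concentration series. The subsequent BugLite luminescent read reports ARE-luciferase activity.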
HepG2 tox: HepG2 cytotoxicity, counter-screen for TGF-b inhibitors | HepG2 CAGA-GFP viability, ATP luminescence, 18 h | Potency, µM (titrated, usually from 46.1 µM), for inactives: at the top dose activity change, negative = cytotoxicity, most hits filed as cytotoxic | actives 0.76% (n = 410,000) | AID 588856
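HepG2 CAGA-GFP cells (1000/well, DMEM with 1% FBS) received compound, then TGF-beta at 500 pg/mL final, and were incubated 18 hours at 37 degrees C. Viability was read by CellTiter-Glo luminescence. Media-only wells were set as complete cell-killing and DMSO as no toxicity.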
Nrf2 block: blocks Nrf2 signaling | actives 2.1% (n = 360,000) | Potency, µM (highest dose often 46 µM), for inactives: top-dose activity change, negative = inhibition, actives largely listed as inhibitors | A549 ARE-Fluc reporter, luciferase luminescence, 18-24 h; also: % is scaled to controls: 0 for no effect and ±100 for the full control effect; nearly all actives have a fitted effect of over 60% in size
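Two sequential reads on A549 ARE_Fluc cells exposed to compound for 18-24 h: a CellTiter-Fluor fluorescence read for viability, then a luciferase luminescence read for Nrf2/ARE activity.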
Nrf2 activator: Nrf2 pathway activation; actives 0.31% (n = 410,000); Potency, µM (series often up to 46.1 µM), inactives show at the highest dose activation, most hits filed as activators; AID 624171; AREc32 ARE-luciferase reporter (MCF7-derived line), luminescence, 24 h; also: % of control where 0% means no effect; nearly all actives have a fitted effect of over 65% in size
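Nrf2 activation is followed as ARE-luciferase induction in the AREc32 line after one day of compound treatment; luminescence is read with Steady-Glo.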
Numbers without * were called inactive; ? = inconclusive; · = no result given; ! = not active in a repeat. Calls follow the shape of the dose curve; as a rule, active = well fitted curve in the direction sought with a large enough effect; inconclusive = small, poorly fitted or top-dose-only effect, or another doubt; inactive = no such curve, though single readings can be large; an effect the other way counts as inactive or inconclusive. Potency is read from the fitted curve at half-maximal effect.

SMILES | TGFb SMAD3 inh | A549 tox | HepG2 tox | Nrf2 block | Nrf2 activator
Cc1ccccc1C(=O)c1cccn1CC(=O)NCCN1CCN(c2cccc(C)c2C)CC1 | ? | ? | 12.6µM* | ? | -0.9%
CSc1nnc(NC(=O)c2nc(S(=O)(=O)Cc3cccc(C)c3)ncc2Cl)s1 | ? | -26.4% | -76.2% | ? | ?
Cc1cc(-n2c(SCC(=O)NCCC3=CCCCC3)nc3n[nH]c(C)c3c2=N)ccc1Cl | ? | -11.7% | -79.2% | ? | -1.3%
CNC(=O)CSCCn1c(SCC(=O)NC)nc2ccccc2c1=O | 28.1% | -1.0% | -11.1% | -2.6% | 0.0%
Cc1ccc2[nH]c3c(c2c1)CCCC3NC(=O)CCl (stereo unspecified) | ? | -12.5% | 17.8µM* | ? | 7.7%
Cc1[nH]n(-c2ccccc2)c(=O)c1C(=O)c1cccc(F)c1 | -7.6% | 13.2% | -1.1% | 23.1µM* | 0.3%
CN1CCN(S(=O)(=O)c2cccc(C(=O)Nc3ccccc3N3CCCC3)c2)CC1 | 1.9% | -8.2% | 11.5% | -13.0% | -0.7%
CCOc1ccccc1NC(=O)CSc1n[nH]c(=O)n1-c1ccccc1 | 4.5% | 1.9% | -6.4% | ? | -0.2%
CC1CCCN(C(=O)c2ccc3c(=O)n(Cc4ccc5c(c4)OCO5)c(=S)[nH]c3c2)C1 (stereo unspecified) | -17.1% | -19.6% | -16.8% | 25.9µM* | 0.2%
Cc1ccccc1-n1nc(C)c2cc(C(=O)N3CCN(S(=O)(=O)c4ccc(Cl)cc4)CC3)sc21 | -20.4% | -26.8% | 1.1% | 13µM* | 2.9%
O=C(Nc1cc(Cl)cc(Cl)c1)C1CC(=O)N(C2CCCC2)C1 (stereo unspecified) | ? | -0.3% | 10µM* | -25.7% | 0.2%
O=C(/C=C/Nc1ccc(F)c(F)c1)c1cccs1 | ? | -0.3% | -6.6% | ? | 8.91µM*
Cc1ccc2c(CNCc3ccc(C)o3)c(C(=O)O)n(Cc3ccc(F)cc3)c2c1 | -28.7% | ? | -45.4% | -28.7% | 6.1%
CC1=C(C(=O)OC(C)C)C(c2cccs2)C(C(=O)OC(C)C)=C(C)N1 | 17.8µM* | -4.9% | -41.1% | ? | 3.2%
CCOc1ccccc1NC(=O)C1CCN(S(=O)(=O)Cc2ccccc2)CC1 | -22.3% | -1.1% | -22.5% | 23.1µM* | -0.2%
CCOc1ccc(CN(C)C(=O)[C@H](Cc2ccccc2)NC(=O)OCc2ccccc2)cc1OC | -21.0% | ? | -16.5% | 20.6µM* | 0.1%
COc1ccc(C(=O)NC(=O)Nc2cc(C)ccn2)cc1 | 4.4% | 16.5% | -12.7% | 7.31µM* | -0.7%
Cc1c(C(=O)NCCSCc2c(Cl)cccc2Cl)cccc1[N+](=O)[O-] | 6.8% | -2.4% | -1.9% | 9.2µM* | -0.4%
CCOc1ccc(S(=O)(=O)N2CCC(C(=O)NCc3ccco3)CC2)cc1 | 0.0% | 1.3% | -33.6% | -27.1% | -0.7%
Cc1ccc(S(=O)(=O)N2CCN(C(=O)c3cc(S(=O)(=O)N4CCOCC4)ccc3Cl)CC2)c(C)c1 | -26.7% | -4.2% | -33.4% | 20.6µM* | 0.4%
Cc1ccc(-n2ncc3c(SCc4cccc(C)c4)ncnc32)cc1 | -11.3% | 1.0% | 19.7% | 4.8% | -0.5%
CCN(CC)CCNC(=O)c1ccc2c(c1)sc1nc(-c3ccc(F)cc3)cn12 | 11.2µM* | 9.9% | 15.8µM* | -5.5% | 3.7%
O=C1COc2ccc(-c3cc(-c4ccc(Cl)cc4)c4c(n3)-c3ccccc3OC4)cc2N1 | 0.7% | 11.6% | -18.2% | 8.3% | -0.2%
CC1CN(S(=O)(=O)c2cccc(C(=O)Nc3ccccc3N3CCCC3)c2)CC(C)O1 (stereo unspecified) | -18.5% | -12.4% | -12.1% | 23.1µM* | 3.5%
CCC(=O)NCCCCCCNC(=O)CC | 6.5% | -1.4% | 2.9% | 7.9% | 0.0%
SMILES | TGFb SMAD3 inh | A549 tox | HepG2 tox | Nrf2 block | Nrf2 activator
COC(=O)c1ccc(CN2[C@H](C(=O)OC)C[C@@]3(O)[C@H](O)[C@H](O)[C@H](O)C[C@@H]23)cc1 | -0.7% | 1.1% | -10.1% | 13.8% | -1.0%
CCn1c2ccccc2c2cc(CNCc3ccc(OC)cc3OC)ccc21 | ? | -1.6% | 10µM* | -5.3% | -3.6%
C#CC(C)(CC)NC(=O)c1cnn2c(C(F)F)cc(-c3ccccc3OC)nc12 (stereo unspecified) | 10.7% | -4.2% | 20.3% | · | -0.9%
COc1ccc(-c2noc(N3CCN(c4ccc(Cl)cc4)CC3)n2)cc1OC | -2.8% | 1.0% | 4.3% | ? | -0.4%
CCc1nc2sc3ccccc3c(=O)c2c(=O)n1CCOC | -13.1% | 1.9% | -1.2% | · | 3.5%
Cc1ccc2nsnc2c1S(=O)(=O)Nc1cccc2nsnc12 | -2.1% | -18.0% | 6.9% | -18.4% | 0.3%
COC(=O)c1c(C)[nH]c(C(=O)/C=C/c2ccccc2)c1C | -18.5% | -3.2% | 9.0% | ? | 0.5%
Cc1ccc(NC(=O)C2CCN(S(=O)(=O)c3cccc4nsnc34)CC2)cc1F | ? | 14.2% | -34.6% | 0.4% | -0.9%
CC1(C)CC(CC(=O)Nc2ccccn2)C(=O)O1 (stereo unspecified) | 13.0% | 3.7% | 0.7% | 3.9% | 2.3%
O=C(O)CSCC(=O)N1CCN(c2ccnc3cc(Cl)ccc23)CC1 | -0.3% | -9.2% | -1.8% | -6.6% | -0.7%
Cn1nnnc1Sc1ncnc2scc(-c3cccc(F)c3)c12 | 10µM* | ? | -109.9% | ? | ?
COc1ccc2c(c1)-c1c(sn(-c3ccccc3)c1=S)C(C)(C)N2 | -0.4% | -5.4% | 5.2% | -5.8% | 4.7%
CCN1CCc2c(sc(-n3cccc3)c2C(C)NC(=O)Nc2ccc(C(=O)OC)cc2)C1 (stereo unspecified) | 10µM* | -10.2% | -30.5% | 6.1% | 11.9%
O=C(/C=C/Nc1ccc(F)cc1)c1cccs1 | -4.5% | -9.4% | -23.8% | ? | 6.31µM*
Cc1cc(C)c(C)c(S(=O)(=O)N2CCN(Cc3nc4ccccc4[nH]3)CC2)c1C | -33.0% | 3.2% | -44.1% | 10.7% | 0.4%
COc1ccc2oc3cc(Cl)ccc3c(=O)c2c1 | -9.7% | · | -18.2% | · | 7.94µM*
Cc1[nH]nc2c1C(c1ccc3c(c1)OCO3)C(C#N)=C(N)O2 (stereo unspecified) | -6.9% | 4.3% | -6.9% | -10.7% | 0.2%
Cn1nnnc1Sc1ncnc2scc(-c3cccc(Cl)c3)c12 | · | -17.6% | · | 23.1µM* | ·
O=C(OCc1cc([N+](=O)[O-])cc2c1OCOC2)c1ccc2ccccc2n1 | 14.0% | -0.1% | 13.5% | 10.9% | 0.5%
CC(C)(C)C1CCC(CN2C(Nc3ccccc3)=NC[C@@H]2Cc2ccccc2)CC1 (stereo partly specified) | ? | -7.7% | 12.6µM* | 9.1% | -2.8%
CC(C)CCNC(=O)C1CCN(C(=O)c2cc3sccc3n2Cc2ccc(Cl)cc2)CC1 | 6.31µM* | ? | -20.9% | ? | 0.4%
N/C(=N\OC(=O)c1ccco1)c1ccccc1 | -0.9% | -15.0% | -13.8% | ? | 17.8µM*
